# Reference: publication doi:10.1101/2025.08.08.669391
# Tests used:
# Test in all cases: cross-linking mass spectrometry
# Conditions in all cases: DSSO, not determined
# AIF1L = AIF1L (UniProt Q9BQI0)
# B4GALNT4 = B4GALNT4 (UniProt Q76KP1)
# CCT2 = CCT2 (UniProt P78371)
# CCT4 = CCT4 (UniProt P50991)
# MEPE = MEPE (UniProt Q9NQ76)
# SF3B1 = SF3B1 (UniProt O75533)
# SMC4 = SMC4 (UniProt Q9NTJ3)
# SNU13 = SNU13 (UniProt P55769)
# TPPP3 = TPPP3 (UniProt Q9BW30)
# TRIM28 = TRIM28 (UniProt Q13263)
# XRCC5 = XRCC5 (UniProt P13010)
# Sequence of HTATSF1 (O43719 whole entry): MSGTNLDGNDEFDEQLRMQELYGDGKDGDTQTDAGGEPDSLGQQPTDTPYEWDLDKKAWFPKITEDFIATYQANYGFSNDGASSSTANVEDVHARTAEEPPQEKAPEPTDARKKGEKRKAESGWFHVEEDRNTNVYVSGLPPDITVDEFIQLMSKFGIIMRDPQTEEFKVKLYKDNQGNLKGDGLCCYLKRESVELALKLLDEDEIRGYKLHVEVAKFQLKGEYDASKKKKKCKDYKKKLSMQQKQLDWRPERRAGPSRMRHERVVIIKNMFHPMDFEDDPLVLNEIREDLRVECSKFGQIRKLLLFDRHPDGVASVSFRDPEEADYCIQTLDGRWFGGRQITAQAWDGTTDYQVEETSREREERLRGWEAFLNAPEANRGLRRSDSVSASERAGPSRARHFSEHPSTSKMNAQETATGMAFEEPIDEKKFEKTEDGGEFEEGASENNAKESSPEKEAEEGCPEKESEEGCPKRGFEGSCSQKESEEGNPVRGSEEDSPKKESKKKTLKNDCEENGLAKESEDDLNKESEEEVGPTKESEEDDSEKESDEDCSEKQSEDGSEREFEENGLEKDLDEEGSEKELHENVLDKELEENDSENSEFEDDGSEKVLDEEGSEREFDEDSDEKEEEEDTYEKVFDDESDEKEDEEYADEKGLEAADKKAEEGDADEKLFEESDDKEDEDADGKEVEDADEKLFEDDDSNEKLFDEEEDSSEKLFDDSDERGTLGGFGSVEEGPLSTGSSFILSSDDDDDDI
# Sequence of UniProt Q9NQ76 (Q9NQ76 whole entry): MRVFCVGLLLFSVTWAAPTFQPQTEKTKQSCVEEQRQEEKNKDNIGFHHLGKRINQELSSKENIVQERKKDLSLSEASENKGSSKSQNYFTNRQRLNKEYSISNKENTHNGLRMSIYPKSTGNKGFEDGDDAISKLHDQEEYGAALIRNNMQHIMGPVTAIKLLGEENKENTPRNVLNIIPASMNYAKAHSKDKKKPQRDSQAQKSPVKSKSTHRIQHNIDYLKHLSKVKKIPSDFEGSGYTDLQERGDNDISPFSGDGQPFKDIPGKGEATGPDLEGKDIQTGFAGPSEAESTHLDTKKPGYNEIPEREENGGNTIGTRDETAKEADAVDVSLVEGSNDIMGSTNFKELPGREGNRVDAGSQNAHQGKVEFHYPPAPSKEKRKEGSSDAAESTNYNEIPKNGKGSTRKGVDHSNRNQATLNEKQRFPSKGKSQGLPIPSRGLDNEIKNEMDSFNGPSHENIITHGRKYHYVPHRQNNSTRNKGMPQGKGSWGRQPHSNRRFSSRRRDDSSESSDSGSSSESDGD
# Sequence of CCT4, P50991 (P50991 whole entry): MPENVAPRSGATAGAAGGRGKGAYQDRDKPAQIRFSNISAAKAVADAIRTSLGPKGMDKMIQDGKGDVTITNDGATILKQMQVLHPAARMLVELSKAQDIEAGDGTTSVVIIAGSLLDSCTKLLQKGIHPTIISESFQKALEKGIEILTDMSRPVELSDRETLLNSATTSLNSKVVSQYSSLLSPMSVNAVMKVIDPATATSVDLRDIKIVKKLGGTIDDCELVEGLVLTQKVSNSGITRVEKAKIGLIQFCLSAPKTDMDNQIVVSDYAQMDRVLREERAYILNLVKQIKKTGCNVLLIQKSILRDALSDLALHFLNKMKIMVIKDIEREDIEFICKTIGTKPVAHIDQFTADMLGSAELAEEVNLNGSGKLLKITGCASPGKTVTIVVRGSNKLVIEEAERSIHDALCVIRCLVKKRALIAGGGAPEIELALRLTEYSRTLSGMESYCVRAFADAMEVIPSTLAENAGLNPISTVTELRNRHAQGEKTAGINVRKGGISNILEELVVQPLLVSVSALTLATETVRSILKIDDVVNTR
# Sequence of CCT4 (P50991 whole entry): as above
# Sequence of BCL9 (O00512 whole entry): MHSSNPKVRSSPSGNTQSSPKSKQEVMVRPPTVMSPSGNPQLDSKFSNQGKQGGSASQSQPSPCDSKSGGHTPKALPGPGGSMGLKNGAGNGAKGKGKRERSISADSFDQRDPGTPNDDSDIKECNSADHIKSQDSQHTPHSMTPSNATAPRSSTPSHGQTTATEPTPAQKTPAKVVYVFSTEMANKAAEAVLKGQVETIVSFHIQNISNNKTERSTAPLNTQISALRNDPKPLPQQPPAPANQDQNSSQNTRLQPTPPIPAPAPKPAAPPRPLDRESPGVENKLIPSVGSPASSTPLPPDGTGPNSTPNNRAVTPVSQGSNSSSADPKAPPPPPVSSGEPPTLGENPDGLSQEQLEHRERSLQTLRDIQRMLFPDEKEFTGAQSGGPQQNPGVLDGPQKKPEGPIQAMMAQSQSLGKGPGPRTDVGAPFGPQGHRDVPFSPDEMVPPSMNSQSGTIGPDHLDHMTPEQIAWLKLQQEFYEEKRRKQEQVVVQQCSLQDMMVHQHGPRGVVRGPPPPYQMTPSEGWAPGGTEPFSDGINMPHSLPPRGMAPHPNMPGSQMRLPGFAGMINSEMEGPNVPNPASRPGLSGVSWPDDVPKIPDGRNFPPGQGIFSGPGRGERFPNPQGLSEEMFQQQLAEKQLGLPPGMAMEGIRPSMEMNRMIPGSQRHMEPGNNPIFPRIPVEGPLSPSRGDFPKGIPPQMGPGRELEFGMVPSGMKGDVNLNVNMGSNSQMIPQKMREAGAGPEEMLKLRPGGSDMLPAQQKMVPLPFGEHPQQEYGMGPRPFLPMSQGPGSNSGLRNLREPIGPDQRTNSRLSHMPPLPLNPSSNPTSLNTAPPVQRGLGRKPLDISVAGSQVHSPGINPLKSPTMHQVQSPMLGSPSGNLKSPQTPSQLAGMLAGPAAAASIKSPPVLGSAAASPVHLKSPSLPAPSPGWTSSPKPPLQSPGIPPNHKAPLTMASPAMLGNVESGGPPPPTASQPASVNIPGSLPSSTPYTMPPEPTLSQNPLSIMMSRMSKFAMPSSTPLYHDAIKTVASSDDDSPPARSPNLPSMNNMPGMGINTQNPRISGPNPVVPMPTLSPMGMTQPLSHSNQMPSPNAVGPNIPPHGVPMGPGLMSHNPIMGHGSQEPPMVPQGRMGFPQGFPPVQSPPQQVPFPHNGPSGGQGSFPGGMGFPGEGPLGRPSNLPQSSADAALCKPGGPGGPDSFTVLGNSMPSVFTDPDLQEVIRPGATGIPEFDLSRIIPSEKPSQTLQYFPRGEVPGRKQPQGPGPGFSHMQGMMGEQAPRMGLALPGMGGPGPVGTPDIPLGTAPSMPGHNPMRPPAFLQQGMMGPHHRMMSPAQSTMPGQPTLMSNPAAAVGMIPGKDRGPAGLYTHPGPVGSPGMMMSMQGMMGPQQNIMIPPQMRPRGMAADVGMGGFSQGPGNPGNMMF
# Sequence of UniProt Q9BW30 (Q9BW30 whole entry): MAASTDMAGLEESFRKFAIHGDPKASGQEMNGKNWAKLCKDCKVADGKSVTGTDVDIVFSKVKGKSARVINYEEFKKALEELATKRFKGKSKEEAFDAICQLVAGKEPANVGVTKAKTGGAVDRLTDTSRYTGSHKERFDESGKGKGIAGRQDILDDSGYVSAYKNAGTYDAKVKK
# Sequence of EPRS1 (P07814 whole entry): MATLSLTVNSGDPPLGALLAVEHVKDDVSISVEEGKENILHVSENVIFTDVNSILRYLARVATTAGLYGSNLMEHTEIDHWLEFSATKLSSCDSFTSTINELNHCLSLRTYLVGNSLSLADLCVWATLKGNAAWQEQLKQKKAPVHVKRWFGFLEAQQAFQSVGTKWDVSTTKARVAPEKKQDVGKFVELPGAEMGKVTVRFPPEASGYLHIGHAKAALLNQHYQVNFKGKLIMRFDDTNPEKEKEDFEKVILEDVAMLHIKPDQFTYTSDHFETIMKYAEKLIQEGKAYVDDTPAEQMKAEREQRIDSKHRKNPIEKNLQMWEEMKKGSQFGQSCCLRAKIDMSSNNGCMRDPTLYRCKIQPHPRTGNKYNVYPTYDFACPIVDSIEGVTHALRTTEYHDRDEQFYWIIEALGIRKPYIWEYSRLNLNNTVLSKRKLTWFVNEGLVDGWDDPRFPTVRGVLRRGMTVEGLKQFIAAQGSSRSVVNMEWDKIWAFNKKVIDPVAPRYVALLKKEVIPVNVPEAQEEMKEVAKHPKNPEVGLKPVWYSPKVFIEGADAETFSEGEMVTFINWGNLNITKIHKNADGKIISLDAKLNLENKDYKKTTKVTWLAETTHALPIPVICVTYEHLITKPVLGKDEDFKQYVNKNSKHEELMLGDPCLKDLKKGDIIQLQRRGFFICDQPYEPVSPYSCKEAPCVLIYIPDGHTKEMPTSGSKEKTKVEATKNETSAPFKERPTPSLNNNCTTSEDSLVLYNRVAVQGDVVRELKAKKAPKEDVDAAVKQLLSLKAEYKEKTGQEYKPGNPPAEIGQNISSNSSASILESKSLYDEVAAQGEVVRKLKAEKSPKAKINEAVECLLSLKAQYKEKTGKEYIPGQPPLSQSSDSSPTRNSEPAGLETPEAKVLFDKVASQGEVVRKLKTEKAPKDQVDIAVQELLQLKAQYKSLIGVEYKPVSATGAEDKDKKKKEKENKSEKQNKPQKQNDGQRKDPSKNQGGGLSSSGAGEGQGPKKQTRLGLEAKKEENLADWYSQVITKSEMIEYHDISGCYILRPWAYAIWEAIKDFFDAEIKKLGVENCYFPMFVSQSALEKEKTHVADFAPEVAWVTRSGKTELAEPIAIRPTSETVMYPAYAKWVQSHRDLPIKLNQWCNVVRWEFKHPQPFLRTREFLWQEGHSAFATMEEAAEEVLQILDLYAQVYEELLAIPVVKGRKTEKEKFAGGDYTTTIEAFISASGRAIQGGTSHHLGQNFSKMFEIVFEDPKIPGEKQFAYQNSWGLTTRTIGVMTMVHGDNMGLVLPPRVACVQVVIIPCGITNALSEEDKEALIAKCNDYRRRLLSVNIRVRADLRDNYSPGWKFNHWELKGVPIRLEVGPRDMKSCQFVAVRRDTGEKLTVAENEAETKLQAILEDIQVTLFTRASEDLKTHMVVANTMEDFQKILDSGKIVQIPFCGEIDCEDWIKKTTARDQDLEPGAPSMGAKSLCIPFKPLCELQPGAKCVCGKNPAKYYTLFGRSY
substance,measurement,setting,value
"CLEC4F, Q8N1N0",cross-linked residues,AIF1L,K474 - K129
"EPRS1, P07814",cross-linked residues,B4GALNT4,K300 - K232
"CCT4, P50991",cross-linked residues,CCT2,K21 - K522
"TCP1, P17987",cross-linked residues,CCT4,K126 - K55
"EPHX2, P34913",cross-linked residues,MEPE,K55 - K369
"HTATSF1, O43719",cross-linked residues,SF3B1,K297 - K333
"SMC2, O95347",cross-linked residues,SMC4,K580 - K731
"NOP56, O00567",cross-linked residues,SNU13,K396 - K86
"VIM, P08670",cross-linked residues,TPPP3,K223 - K48
"BCL9, O00512",cross-linked residues,TRIM28,K1244 - K289
"XRCC6, P12956",cross-linked residues,XRCC5,K317 - K282
